Among the data in PMC9838217, “Structure of SALL4 zinc finger domain reveals link between AT-rich DNA binding and Okihiro syndrome” are binding signal values, retold here.

Changes are numbered by the printed parent chain.

What all share (test): HT-SELEX; high values mean tight binding
What all share (conditions): protein: recombinant; vector His6-GST; dsDNA, one strand shown

Experiment [1] deals with T1, SALL4 ZFC4 WT (HT-SELEX) (Mus musculus, UniProt Q8BX22 870-940).
T1 sequence: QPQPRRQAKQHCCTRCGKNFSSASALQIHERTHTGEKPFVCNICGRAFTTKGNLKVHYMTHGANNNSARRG
In short, it runs like this: (§1)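 Purified recombinant mouse SALL4 zinc finger cluster 4 (residues 870–940, 1 µg) and library DNA (1.5 µg first cycle, 200 ng later) were incubated for 10 min at room temperature in 100 µl of 10 mM Tris–HCl pH 7.5, 50 mM NaCl, poly(dI-dC) and DTT. After Ni2+ bead capture and up to 6 triplicate cycles of selection, DNA was MiSeq-sequenced and scanned for 6-mers. Binding signal is the fold change in each canonical k-mer's read fraction relative to the initial random library.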

Experiment [2] concerns the target T2, SALL4 ZFC4 R900W (HT-SELEX) (Mus musculus, UniProt Q8BX22 870-940, R900W).
T2 sequence: T1 sequence with R31W
The essentials:
as §1

In experiment [3] the target is T3, SALL4 ZFC4 G921D (HT-SELEX) (Mus musculus, UniProt Q8BX22 870-940, G921D).
T3 sequence: T1 sequence with G52D
In short, it runs like this: as §1

For the sequence AATGTA, the binding signal in experiment [1] was 2.02 ± 0.0563 fold-change vs cycle 0; in experiment [2], 1.99 ± 0.0939 fold-change vs cycle 0; in experiment [3] it was 1.76 ± 0.157 fold-change vs cycle 0.

As for GGAGAC, the binding signal turned out to be 0.471 ± 0.0075 fold-change vs cycle 0 in experiment [1], 0.574 ± 0.0262 fold-change vs cycle 0 in experiment [2] and 0.671 ± 0.0455 fold-change vs cycle 0 in experiment [3].

On to CCGTCA, for which the results for the binding signal in experiment [1], in experiment [2] and in experiment [3] were 0.358 ± 0.0271 fold-change vs cycle 0, 0.431 ± 0.0281 fold-change vs cycle 0 and 0.531 ± 0.0693 fold-change vs cycle 0, respectively.

In the case of ATCGCA, the binding signal was determined as 0.515 ± 0.00556 fold-change vs cycle 0 in experiment [1], 0.522 ± 0.0161 fold-change vs cycle 0 in experiment [2] and 0.667 ± 0.0619 fold-change vs cycle 0 in experiment [3].

For the sequence AGACCC, the binding signal in experiment [1] stood at 0.415 ± 0.0196 fold-change vs cycle 0; in experiment [2], 0.511 ± 0.0173 fold-change vs cycle 0; in experiment [3], 0.612 ± 0.0617 fold-change vs cycle 0.

With ATGTTG, the binding signal in experiment [1] came to 1.2 ± 0.026 fold-change vs cycle 0; in experiment [2], 1.29 ± 0.0687 fold-change vs cycle 0; in experiment [3], 1.28 ± 0.0984 fold-change vs cycle 0.

For the sequence CTTACA, the values for the binding signal in experiment [1], in experiment [2] and in experiment [3] were 1.41 ± 0.0514 fold-change vs cycle 0, 1.55 ± 0.0884 fold-change vs cycle 0 and 1.43 ± 0.0941 fold-change vs cycle 0, respectively.

With ACTCAG, the binding signal in experiment [1] was 0.865 ± 0.0453 fold-change vs cycle 0; in experiment [2] it was 0.97 ± 0.0144 fold-change vs cycle 0; in experiment [3], 0.994 ± 0.0115 fold-change vs cycle 0.

For TCCCCA, the binding signal in experiment [1] was found to be 0.461 ± 0.0365 fold-change vs cycle 0; in experiment [2], 0.533 ± 0.0451 fold-change vs cycle 0; in experiment [3], 0.593 ± 0.0323 fold-change vs cycle 0.

ACCGAA: the binding signal in experiment [1] worked out at 0.637 ± 0.01 fold-change vs cycle 0; in experiment [2], 0.698 ± 0.028 fold-change vs cycle 0; in experiment [3] it was 0.776 ± 0.0511 fold-change vs cycle 0.

On to ATCACC, for which the figures for the binding signal in experiment [1], in experiment [2] and in experiment [3] were 0.917 ± 0.0379 fold-change vs cycle 0, 0.988 ± 0.0223 fold-change vs cycle 0 and 1.06 ± 0.0273 fold-change vs cycle 0, respectively.

As for CGTGAA, the binding signal in experiment [1] worked out at 0.669 ± 0.0388 fold-change vs cycle 0; in experiment [2] it was 0.776 ± 0.0286 fold-change vs cycle 0; in experiment [3] it was 0.834 ± 0.041 fold-change vs cycle 0.

Regarding ACGGTC, the binding signal in experiment [1] was determined as 0.362 ± 0.0473 fold-change vs cycle 0; in experiment [2] it was 0.432 ± 0.0371 fold-change vs cycle 0; in experiment [3], 0.553 ± 0.067 fold-change vs cycle 0.

For the sequence CGGATC, the binding signal in experiment [1] worked out at 0.362 ± 0.0382 fold-change vs cycle 0; in experiment [2], 0.438 ± 0.0155 fold-change vs cycle 0; in experiment [3], 0.571 ± 0.02 fold-change vs cycle 0.

With CAACAC, the binding signal in experiment [1] was 0.658 ± 0.0239 fold-change vs cycle 0; in experiment [2], 0.8 ± 0.0226 fold-change vs cycle 0; in experiment [3], 0.849 ± 0.0276 fold-change vs cycle 0.

In the case of AGTTCC, the binding signal in experiment [1] came to 0.848 ± 0.0309 fold-change vs cycle 0; in experiment [2], 0.972 ± 0.0535 fold-change vs cycle 0; in experiment [3], 0.98 ± 0.0319 fold-change vs cycle 0.

As to AGTTGG, the binding signal in experiment [1] amounted to 0.73 ± 0.0169 fold-change vs cycle 0; in experiment [2], 0.834 ± 0.0159 fold-change vs cycle 0; in experiment [3], 0.883 ± 0.0279 fold-change vs cycle 0.

On to CCGACA, for which the binding signal in experiment [2] turned out to be 0.311 ± 0.0211 fold-change vs cycle 0; in experiment [3] it was 0.462 ± 0.0665 fold-change vs cycle 0.

Turning to GGGCGA, the binding signal in experiment [2] was determined as 0.127 ± 0.00943 fold-change vs cycle 0; in experiment [3], 0.251 ± 0.0728 fold-change vs cycle 0.

For the sequence CTACGC, the binding signal in experiment [2] was 0.278 ± 0.0143 fold-change vs cycle 0; in experiment [3], 0.414 ± 0.0855 fold-change vs cycle 0.

Consider CTGCGA, for which the binding signal is 0.28 ± 0.0255 fold-change vs cycle 0 in experiment [2] and 0.404 ± 0.0745 fold-change vs cycle 0 in experiment [3].

As for CGGGGA, the binding signal in experiment [2] stood at 0.231 ± 0.0209 fold-change vs cycle 0; in experiment [3], 0.347 ± 0.093 fold-change vs cycle 0.

Take AATACG: the values for the binding signal in experiment [1] and in experiment [3] were 1.06 ± 0.0521 fold-change vs cycle 0 and 1.1 ± 0.0362 fold-change vs cycle 0, respectively.

As for CGCCAC, the binding signal in experiment [2] worked out at 0.103 ± 0.0044 fold-change vs cycle 0; in experiment [3], 0.216 ± 0.0502 fold-change vs cycle 0.

As for CATCTC, the figures for the binding signal in experiment [1] and in experiment [3] were 0.879 ± 0.041 fold-change vs cycle 0 and 1.01 ± 0.0361 fold-change vs cycle 0, respectively.

GGCAAC: the binding signal is 0.322 ± 0.0219 fold-change vs cycle 0 in experiment [2] and 0.438 ± 0.0577 fold-change vs cycle 0 in experiment [3].

For GAGGCC, the figures for the binding signal in experiment [2] and in experiment [3] were 0.158 ± 0.00288 fold-change vs cycle 0 and 0.286 ± 0.0765 fold-change vs cycle 0, respectively.
